Source: the supplement of paper PMC7366291
Where a name gives a salt, the structure may show the parent alone. ± gives the standard deviation or the standard deviation of the averaged measurements.

What was measured:
Details in all cases: 25 µM; exposure: 24-48 hpf
[1] = test system: Danio rerio Tg(wt1b:EGFP) embryo, pronephros; assay: glomerular separation, fold change vs DMSO control; higher = glomeruli further apart (abnormal)
Method in brief: (§1)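 Each feature value is a fold change relative to the mean of same-day DMSO-treated embryos. Embryos of the Tg(wt1b:EGFP) zebrafish line, dechorionated, received 25 μM compound in 0.5% DMSO from 24 to 48 hpf at 28.5°C, in HEPES-buffered E3 with 0.003% PTU. Distances and angles were computed by a Fiji macro from 16 manually set reference points on maximum projections of dorsal pronephros images, and values beyond 2 SD of the feature mean were removed.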

[2] = test system: Danio rerio Tg(wt1b:EGFP) embryo, pronephros; assay: glomerular width (mean of left and right), fold change vs DMSO control; higher = wider glomerulus
Method in brief: as §1

[3] = test system: Danio rerio Tg(wt1b:EGFP) embryo, pronephros; assay: fraction of imaged embryos annotated as normal kidney; higher = less nephrotoxic; extreme values may be limits of the assay
Method in brief: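 The read-out is the proportion of embryos in each treatment manually annotated as normal-kidney. Exposure ran from 24 to 48 hpf at 28.5°C in 12-well plates, using dechorionated Tg(wt1b:EGFP) zebrafish embryos in 5 mM HEPES-buffered E3 with 0.003% PTU, 0.5% DMSO and 25 μM compound. For imaging, larvae were anaesthetised with tricaine, positioned dorsally in agarose-filled 96-well plates and captured by widefield fluorescence (470 nm, 10 z-slices), with scoring done on maximum projections.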

[4] = test system: Danio rerio Tg(wt1b:EGFP) embryo, pronephros; assay: pronephric angle neck segment to proximal convoluted tubule (mean of left and right), fold change vs DMSO control; higher = larger pronephric angle
Method in brief: as §1

Compound	glomerular separation [1]	glomerular width [2]	fraction of imaged embryos annotated as normal kidney [3]	pronephric angle neck segment [4]
C[N+]1(C)CCCC(OC(=O)C(O)(c2ccccc2)c2ccccc2)C1 (stereo not drawn) [Mepenzolate bromide]	1.4 ± 0.8	1.01 ± 0.011	0.727	1 ± 0.054
CCn1cc(C(=O)O)c(=O)c2cc3c(cc21)OCO3 [Oxolinic acid]	0.66 ± 0.37	1.06 ± 0.096	0.583	0.799 ± 0.024
C=CCC1(CC(C)C)C(=O)NC(=O)NC1=O [Butalbital]	0.97 ± 0.31	1.1 ± 0.086	0.75	1.01 ± 0.11
NCCCNCCSP(=O)(O)O [Amifostine]	0.91 ± 0.29	1.04 ± 0.037	0.833	1.02 ± 0.074
CCC1(C)CC(=O)NC(=O)C1 [Bemegride]	0.891 ± 0.28	0.997 ± 0.013	0.75	0.968 ± 0.027
CCCN1C[C@H](CSC)C[C@@H]2c3cccc4[nH]cc(c34)C[C@H]21 [Pergolide mesylate]	1.26 ± 0.37	1.01 ± 0.019	1	0.997 ± 0.029
O=c1[nH]oc2c1CCNC2 [THIP Hydrochloride]	0.923 ± 0.31	1.08 ± 0.012	0.917	0.961 ± 0.03
C[C@@]12N[C@@H](Cc3ccccc31)c1ccccc12 [(-)-MK 801 hydrogen maleate]	1.02 ± 0.29	1.034 ± 0.0098	1	1.02 ± 0.069
C[C@]12CCC(=O)C(O)=C1CC[C@@H]1[C@@H]2CC[C@]2(C)C(=O)CC[C@@H]12 [Formestane]	1.16 ± 0.45	0.866 ± 0.031	0.917	0.9657 ± 0.0071
Clc1ccc(C(OCCN2CCCCC2)c2ccccc2)cc1 (stereo not drawn) [Cloperastine hydrochloride]	0.819 ± 0.35	1.04 ± 0.069	0.917	0.994 ± 0.0094
CC(C)c1c(CN(C)C(C)Cc2ccccc2)n(C)n(-c2ccccc2)c1=O (stereo not drawn) [Famprofazone]	0.985 ± 0.39	0.985 ± 0.031	0.917	1.084 ± 0.0087
CN(C)C(=O)Oc1cccc([N+](C)(C)C)c1 [Neostigmine bromide]	0.984 ± 0.28	0.859 ± 0.034	0.667	1.09 ± 0.053
CN1C[C@H](CNC(=O)OCc2ccccc2)C[C@@H]2c3cccc4c3c(cn4C)C[C@H]21 [Metergoline]	0.977 ± 0.48	0.9966 ± 0.0098	1	0.9894 ± 0.0045
c1ccc2c(c1)Nc1ccccc1S2 [Phenothiazine]	1.35 ± 0.6	0.851 ± 0.062	0.75	1.101 ± 0.002
C[C@]12CC[C@H](O)C[C@@H]1CC[C@@H]1[C@@H]2CC[C@]2(C)C(=O)CC[C@@H]12 [Epiandrosterone]	1.72 ± 0.71	0.905 ± 0.061	0.417	1.04 ± 0.022
CC(C)(C)NCC(O)c1ccccc1Cl (stereo not drawn) [Tulobuterol]	1.02 ± 0.37	0.9779 ± 0.007	0.917	1.01 ± 0.039
C[C@]12CC[C@@H](O)C[C@H]1CC[C@@H]1[C@@H]2CC[C@]2(C)C(=O)CC[C@@H]12 [3-alpha-Hydroxy-5-beta-androstan-17-one]	1.13 ± 0.44	0.982 ± 0.066	0.75	1 ± 0.013
Fc1ccc(C(OCCN2CCN(CCCc3ccccc3)CC2)c2ccc(F)cc2)cc1	5.45 ± 2.3	0.737 ± 0.028	0	1.02 ± 0.097
C(#CCN1CCCC1)CN1CCCC1 [Tremorine dihydrochloride]	1.25 ± 0.52	0.9472 ± 0.008	0.75	1.03 ± 0.015

Compound	glomerular separation [1]	glomerular width [2]	fraction of imaged embryos annotated as normal kidney [3]	pronephric angle neck segment [4]
COc1cc2c(c(OC)c1OC)-c1ccc(OC)c(=O)cc1[C@@H](NC(C)=O)CC2 [Colchicine]	1.2 ± 0.47	0.827 ± 0.047	0.667	1.06 ± 0.044
O=C(CCCN1CCC(n2c(=O)[nH]c3ccccc32)CC1)c1ccc(F)cc1 [Benperidol]	1.04 ± 0.25	0.951 ± 0.034	0.917	0.992 ± 0.033
CCC(=O)O[C@@](Cc1ccccc1)(c1ccccc1)[C@@H](C)CN(C)C [Levopropoxyphene napsylate]	1.29 ± 0.53	1.05 ± 0.037	0.909	0.996 ± 0.044
CC(Cc1ccccc1)NCCC(c1ccccc1)c1ccccc1 (stereo not drawn) [Prenylamine lactate]	1.05 ± 0.22	1.07 ± 0.071	0.727	0.953 ± 0.032
CN1[C@@H]2C[C@@H](OC(=O)[C@H](CO)c3ccccc3)C[C@H]1[C@@H]1O[C@@H]12 [Scopolamine hydrochloride]	0.986 ± 0.42	1.09 ± 0.054	0.833	0.984 ± 0.036
CC(C)CC(N(C)C)C1(c2ccc(Cl)cc2)CCC1 (stereo not drawn) [Sibutramine hydrochloride]	0.986 ± 0.37	0.995 ± 0.021	0.417	1.08 ± 0.054
CCCC(C)C1(CC)C(=O)NC(=O)NC1=O (stereo not drawn) [Pentobarbital]	1.63 ± 0.87	0.987 ± 0.044	0.667	1.214 ± 0.0019
C[C@]12CCC(=O)C=C1CC[C@@H]1[C@@H]2C(=O)C[C@]2(C)C(=O)CC[C@@H]12 [Adrenosterone]	0.651 ± 0.16	1.005 ± 0.0024	1	0.958 ± 0.021
CN1CCN(C(=O)OC2c3nccnc3C(=O)N2c2ccc(Cl)cn2)CC1 (stereo not drawn) [Zopiclone]	1.06 ± 0.41	0.93 ± 0.014	1	0.98709 ± 0.00059
CNC(C)(C)Cc1ccccc1 [Mephentermine hemisulfate]	0.946 ± 0.41	1.08 ± 0.036	1	0.991 ± 0.081
C1CCc2nnnn2CC1 [Pentylenetetrazole]	0.925 ± 0.28	0.994 ± 0.07	0.8	0.956 ± 0.021
O[C@@H]1CCCC[C@H]1N1CCC(c2ccccc2)CC1 [L(-)-vesamicol hydrochloride]	1.01 ± 0.55	0.955 ± 0.032	0.917	1.01 ± 0.075
CC(C)C[C@H](CN)CC(=O)O [Pregabalin]	1.1 ± 0.25	0.9518 ± 0.0028	0.917	1.03 ± 0.03
CN[C@@H]1C[C@@H](c2ccc(Cl)c(Cl)c2)c2ccccc21 [Indatraline hydrochloride]	0.788 ± 0.28	1.04 ± 0.011	0.833	0.9756 ± 0.0089
C[C@]12COC(=O)C[C@@H]1CC[C@@H]1[C@@H]2CC[C@@]2(C)[C@H]1CC[C@]2(C)O [Oxandrolone]	0.832 ± 0.35	1.1 ± 0.05	0.917	1.01 ± 0.036
CCC1(c2cccc(O)c2)CCCCN(C)C1 (stereo not drawn) [Meptazinol hydrochloride]	1.01 ± 0.35	0.967 ± 0.024	0.917	0.984 ± 0.06
OC(c1ccccc1)(c1ccccc1)C1CCNCC1 [Azacyclonol]	0.869 ± 0.25	0.9558 ± 0.0054	0.833	0.994 ± 0.029
C[C@]12CC[C@H](O)C[C@H]1CC[C@@H]1[C@@H]2CC[C@]2(C)[C@@H](C3=CC(=O)OC3)CC[C@]12O [Digitoxigenin]	1.38 ± 0.71	1.0869 ± 0.00048	0.667	1.03 ± 0.066
CC[C@@H](CO)NC(=O)[C@@H]1C=C2c3cccc4[nH]cc(c34)C[C@H]2N(C)C1 [Methylergometrine maleate]	1.12 ± 0.46	0.927 ± 0.056	0.909	1.05 ± 0.031

Compound	glomerular separation [1]	glomerular width [2]	fraction of imaged embryos annotated as normal kidney [3]	pronephric angle neck segment [4]
C[C@]12CC[C@@H](O)C[C@@H]1CC[C@@H]1[C@@H]2CC[C@]2(C)C(=O)CC[C@@H]12 [Androsterone]	0.907 ± 0.17	0.991 ± 0.038	0.75	0.999 ± 0.015
C[C@]12CCC(=O)C=C1C=C[C@@H]1[C@@H]2CC[C@@]2(C)[C@H]1CC[C@@]2(O)CCC(=O)O [Canrenoic acid potassium salt]	1.07 ± 0.36	1.03 ± 0.033	0.455	0.97 ± 0.046
C=CCN1CC[C@]23c4c5ccc(O)c4O[C@H]2C(=O)CC[C@@]3(O)[C@H]1C5 [Naloxone hydrochloride]	0.981 ± 0.33	1.01 ± 0.055	0.833	1.05 ± 0.017
NC(=O)CN1CCCC1=O [Piracetam]	0.815 ± 0.17	1.08 ± 0.032	0.917	0.914 ± 0.051
CC(=O)[C@H]1CC[C@H]2[C@@H]3CC[C@H]4C[C@H](O)CC[C@]4(C)[C@H]3C(=O)C[C@]12C [Alfaxalone]	0.896 ± 0.36	0.957 ± 0.0043	0.583	1.02 ± 0.027
CCN(C)C(=O)Oc1cccc([C@H](C)N(C)C)c1 [Rivastigmine]	1.1 ± 0.33	0.8935 ± 0.007	0.917	0.9906 ± 0.0047
CC(O)(CS(=O)(=O)c1ccc(F)cc1)C(=O)Nc1ccc(C#N)c(C(F)(F)F)c1 (stereo not drawn) [Bicalutamide]	1.14 ± 0.56	1.04 ± 0.023	0.75	0.971 ± 0.002
COc1ccc2c(c1)[C@]13CCCC[C@@H]1[C@H](C2)N(C)CC3 [Dextromethorphan hydrobromide monohydrate]	1.03 ± 0.23	0.9098 ± 0.004	0.833	1.04 ± 0.036
C[N+]12CCC(CC1)C(OC(=O)C(O)(c1ccccc1)c1ccccc1)C2 (stereo not drawn) [Clidinium bromide]	0.83 ± 0.32	0.982 ± 0.1	0.917	0.967 ± 0.022
CN1[C@@H]2CC[C@H]1C[C@@H](OC(=O)[C@H](CO)c1ccccc1)C2 [Hyoscyamine (L)]	0.956 ± 0.51	1.06 ± 0.03	0.75	0.999 ± 0.012
CCCC(C)(COC(N)=O)COC(=O)NC(C)C (stereo not drawn) [Carisoprodol]	0.877 ± 0.24	1.14 ± 0.026	1	0.938 ± 0.022
C=C1CC[C@@]2(O)[C@H]3Cc4ccc(O)c5c4[C@@]2(CCN3CC2CC2)[C@H]1O5 [Nalmefene hydrochloride]	0.938 ± 0.31	1.016 ± 0.01	0.75	1.007 ± 0.0021
C[C@]12N[C@H](Cc3ccccc31)c1ccccc12 [Dizocilpine maleate]	0.888 ± 0.31	1.03 ± 0.077	0.917	0.978 ± 0.071
CCC(=O)O[C@H]1CC[C@H]2[C@@H]3CCC4=CC(=O)CC[C@]4(C)[C@H]3CC[C@]12C [Testosterone propionate]	1.12 ± 0.46	1.03 ± 0.035	0.75	0.9686 ± 0.0074
O=c1[nH]c2ccccc2n1C1CCN(CCCC(c2ccc(F)cc2)c2ccc(F)cc2)CC1 [Pimozide]	4.46 ± 1.6	0.673 ± 0.02	0	0.976 ± 0.099
CN1C[C@H](C(=O)N[C@]2(C)O[C@@]3(O)[C@@H]4CCCN4C(=O)[C@H](Cc4ccccc4)N3C2=O)C[C@@H]2c3cccc4[nH]cc(c34)C[C@H]21 [Dihydroergotamine tartrate]	1.15 ± 0.56	1.0661 ± 0.00016	0.833	0.948 ± 0.015
COc1ccc(C(CN(C)C)C2(O)CCCCC2)cc1 (stereo not drawn) [Venlafaxine]	0.684 ± 0.13	1.023 ± 0.0059	0.917	0.925 ± 0.013
CN1[C@@H]2CC[C@H]1C[C@@H](OC(=O)C(CO)c1ccccc1)C2 (stereo partly drawn) [Atropine sulfate monohydrate]	1.25 ± 0.3	1.04 ± 0.011	1	1 ± 0.063
C[N+]1(C)[C@@H]2CC[C@H]1C[C@@H](OC(=O)C(CO)c1ccccc1)C2 (stereo partly drawn) [Methylatropine nitrate]	1.01 ± 0.39	0.936 ± 0.028	0.917	1.06 ± 0.017
